Compound activity as filed in PubChem BioAssay.
Rows were chosen to be rich in hits. Some 1.1% of all compounds tested hit in one or more screens of this group.
PKA-R2B activ: activates the human PKA-R2B holoenzyme complex. P22694+P31323. activation, % at 11.4 µM. PKA-R2B holoenzyme dissociation, Cy5-IP20 fluorescence polarization; R2B truncated from residue 108, S112A mutant; 0% DMSO only, 100% 113 µM cGMP. AID 504700. 340,000 compounds, 0.079% hits;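 active means activation above a cutoff set at the mean over all compounds plus 3 SD, cut at about 18% in these data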;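 further: higher means more holoenzyme dissociation and a rise in polarization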
Target sequence (P31323 whole entry, looked up, other chains not shown, the tested form may be a part): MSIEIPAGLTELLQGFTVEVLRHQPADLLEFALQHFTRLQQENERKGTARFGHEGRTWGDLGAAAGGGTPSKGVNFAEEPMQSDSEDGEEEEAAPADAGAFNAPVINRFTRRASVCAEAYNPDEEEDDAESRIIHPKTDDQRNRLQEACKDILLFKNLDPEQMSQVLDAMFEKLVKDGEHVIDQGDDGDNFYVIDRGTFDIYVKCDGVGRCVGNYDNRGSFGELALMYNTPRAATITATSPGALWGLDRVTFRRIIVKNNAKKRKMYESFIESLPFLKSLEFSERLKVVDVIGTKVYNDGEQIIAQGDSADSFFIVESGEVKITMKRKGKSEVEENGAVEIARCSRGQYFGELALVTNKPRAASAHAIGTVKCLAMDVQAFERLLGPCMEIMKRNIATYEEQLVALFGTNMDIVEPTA
MsrA inhibitor: bovine MsrA inhibition. purified bovine MsrA, absorbance read-out. AID 651718. 360,000 compounds, 0.75% hits. inhibition, % at 15.5 µM
PKA-R1A act: activates the PKA-R1A holoenzyme complex; PKA-R1A dissociation, Cy5-IP20 fluorescence polarization; scaled: DMSO 0%, 113 µM cGMP 100%; activation, % at 11.4 µM; 340,000 compounds, 0.083% hits; AID 504707;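 active means percent activation above the mean of all tested compounds plus 3 SD, cut at about 19% in these data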;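 further: higher means more PKAc released from R1A so a rise in polarization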
MsrA act: bovine methionine sulfoxide reductase A activation; purified bovine MsrA, absorbance read-out; activation, % at 10.6 µM; 360,000 compounds, 0.3% hits; AID 602163; in the data active means activation above about 7.5%
MsrA inh confirm: bovine MsrA inhibition, confirmed | shares compounds with MsrA inhibitor | purified bovine MsrA, absorbance read-out | inhibition, % at 15.5 µM | 2,300 compounds, 41% hits;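 further: coupled to thioredoxin reductase with NADPH and selenocystamine and DMSO as substrate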
Each line names hits and unclear results; the compound was inactive in the other large screens (follow-up assays come after a bar, where shown). Unless noted, no stated cut-off is given here; in the data, active means inhibition above about 4.5%; inactive means the rest.

Cc1ccc(OCC(=O)N/N=C\c2ccc(-c3cccc(C(=O)O)c3)o2)c(C)c1	MsrA inhibitor 5.3 | MsrA inh confirm inactive
CCCCNc1c(CC(C)C)nc2nc(C)cc(C)n12	none (no result: PKA-R2B activ, PKA-R1A act)
O=C1CC(C(=O)Nc2ccc(Cl)cc2)S/C(=N\N=C\c2ccco2)N1 (centres undefined)	MsrA inhibitor 5.6 | MsrA inh confirm inactive
COCCN(Cc1ccc(C)cc1)C(=O)[C@@H](Cc1ccccc1)NC(=O)[C@H]1O[C@@H](n2ccc(=O)[nH]c2=O)[C@H](O)[C@@H]1O	none (no result: PKA-R2B activ, PKA-R1A act, MsrA act)
NC(=O)c1ccsc1NC(=O)c1coc2ccccc2c1=O	MsrA inhibitor 4.7 | MsrA inh confirm inactive
CCN(CC)c1ccc(C2NCC(c3ccc([N+](=O)[O-])cc3)O2)cc1 (centres undefined)	MsrA inhibitor 5.3 | MsrA inh confirm 4.7
Cc1ccc(-c2ccc(/C=N/n3cnnc3)o2)cc1Cl	MsrA inhibitor 5.0 | MsrA inh confirm inactive
COc1ccccc1C(=O)N(Cc1ccccc1)c1ccc(C)cc1	none
CCCc1nn2c(N)c(/C=C3\C=Nc4ccccc43)c(=O)nc2s1	none
COc1ccc(-c2cc(-c3ccccc3)nc(=O)[nH]2)cc1	MsrA inhibitor 5.3 | MsrA inh confirm inactive
Nc1c(C=C2C=CC(=O)C=C2)c(=O)nc2sc(CC(=O)N3CCCC3)nn12	MsrA inhibitor 4.7 | MsrA inh confirm inactive
CC(Nc1cc(N2CCN(S(=O)(=O)N(C)C)CC2)ccc1[N+](=O)[O-])c1ccccc1 (centres undefined)	MsrA inhibitor 8.5 | MsrA inh confirm 8.0
CCC1SC2=NC(C)=C(C(=O)OCCOC)C(c3ccc(C(=O)OC)cc3)N2C1=O (centres undefined)	MsrA inhibitor 4.9 | MsrA inh confirm inactive
CCOc1cc(N2CCOCC2)c(OCC)cc1NC(=O)Cn1nc(C)c([N+](=O)[O-])c1C	none
O=C(c1cc2ccccc2oc1=O)N(Cc1cccc(Br)c1)C1CCS(=O)(=O)C1 (centres undefined)	none
CC(C)(C)c1ccc(C(=O)/C=C2\NC(=O)CS2)cc1	MsrA inhibitor 5.1 | MsrA inh confirm inactive
CC1(C)C=C(c2ccc(C=O)s2)CC(C)(C)N1C=O	MsrA inhibitor 4.8 | MsrA inh confirm inactive
COc1ccc(C)cc1N(C(=O)c1ccccc1)c1nc2ccccc2s1	none
CCS(=O)(=O)N1CCN(c2ccc([N+](=O)[O-])c(NCc3cccnc3)c2)CC1	MsrA inhibitor 5.4 | MsrA inh confirm inactive
Fc1ccc2cc(-c3ccsc3)ncc2c1	none
O=C(O)c1cccc(Cn2c(Cl)c(/C=N/NC(=O)c3ccc(O)cc3)sc2=O)c1	MsrA inhibitor 8.5 | MsrA inh confirm 5.5
O=C(NC1CC1)c1ccc(CSCc2ccc(Cl)cc2)o1	none
O=C(Cc1c[nH]c2ccccc12)Nc1ccc(Nc2cccnc2)c(-c2ccc(-c3ccccc3)cc2F)c1	none (no result: PKA-R2B activ, PKA-R1A act, MsrA act)
O=C(O)c1cccc(-c2ccc(/C=N/Nc3nn[nH]n3)o2)c1	MsrA inhibitor 5.9 | MsrA inh confirm 4.6
COc1ccc(S(=O)(=O)CCC(=O)N2CCN(c3ccc(C(C)=O)cc3)CC2)cc1	MsrA inhibitor 4.7 | MsrA inh confirm inactive
NC(=O)CSc1oc(-c2ccco2)nc1S(=O)(=O)c1ccc(Br)cc1	none (no result: MsrA inhibitor)
CCOC(=O)C(C)/C(C)=N\Nc1ccc([N+](=O)[O-])cc1[N+](=O)[O-] (centres undefined)	MsrA inhibitor 15 | MsrA inh confirm 13
COc1cccc(Nc2nc3cc(OC)ccc3cc2C#N)c1	MsrA inhibitor 17 | MsrA inh confirm 13
NC(=S)N/N=C/c1ccc(/C=N/NC(N)=S)cc1	MsrA inhibitor 10.0 | MsrA inh confirm 9.0
O=C(O)c1ccccc1NS(=O)(=O)c1ccc(NN=Cc2ccccc2F)c([N+](=O)[O-])c1	PKA-R2B activ 22.6, MsrA inhibitor 5.3 | MsrA inh confirm inactive
O=C(c1cnc2sccn2c1=O)N1CCc2ccccc2C1	MsrA inhibitor 4.8 | MsrA inh confirm inactive
O=C1NC(=S)N/C1=C/C=C/c1ccccc1	MsrA inhibitor 4.7 | MsrA inh confirm inactive
COC(=O)[C@]12C[C@H](CC(=O)N3CCN(C(=O)C4CC4)CC3)C(=O)N(CCC3=CCCCC3)C1=C[C@H](C(C)(C)C)O[C@@H]2C	none (no result: PKA-R2B activ, PKA-R1A act, MsrA act)
COc1ccc(/C=N/N=C2/NC(=O)CC(C(=O)O)S2)cc1 (centres undefined)	MsrA inhibitor 5.0 | MsrA inh confirm inactive
O=C(O)c1cccc(-c2ccc(/C=N/NC(=O)C3COc4ccccc4O3)o2)c1 (centres undefined)	MsrA inhibitor 4.7 | MsrA inh confirm inactive
CNC(=S)N/N=C/c1ccc(-c2cccc(C(=O)O)c2)o1	MsrA inhibitor 4.9 | MsrA inh confirm 6.2
COCCN1C(=O)[C@H]2C[C@@]13O[C@H](c1ccccn1)N=C3CC1c3ccccc3C[C@@]12C (some centres undefined)	none (no result: PKA-R2B activ, PKA-R1A act, MsrA act)
CC(C)c1c(O)nc(SCC(=O)N2CCCCC2)[nH]c1=O	none
O=C(CCN1C(=O)/C(=C\c2ccccc2)SC1=S)N1CCOCC1	none
CC1Sc2ccc(C#N)cc2N(Cc2cccc(C(F)(F)F)c2)C1=O (centres undefined)	MsrA inhibitor 5.4 (no result: PKA-R2B activ, PKA-R1A act) | MsrA inh confirm inactive
N#C/C(=C\c1ccco1)C(=O)Nn1cnnc1	MsrA inhibitor 7.5 | MsrA inh confirm 5.7
CCSC1=NCCN1S(=O)(=O)c1ccc(NC(C)=O)cc1	none
CCc1cc2c(nc1CC)CCCN2S(=O)(=O)c1ccc(OC)cc1	none (no result: PKA-R2B activ, PKA-R1A act, MsrA act)
O=C1NCCCC1C(=O)N/N=C/c1cc([N+](=O)[O-])ccc1O (centres undefined)	none
Cc1cc(C(=O)N/N=C/c2sccc2C)no1	none
Cc1ncsc1C(=O)Nc1nc2c(s1)CC(C)CC2 (centres undefined)	MsrA inhibitor 6.3 | MsrA inh confirm inactive
NC(=O)[C@@H]1CCCN1C(=O)[C@H](CCc1ccccc1)NC(=O)[C@H]1O[C@@H](n2cnc3c(N)ncnc32)[C@H](O)[C@@H]1O	none (no result: PKA-R2B activ, PKA-R1A act, MsrA act)
CC(Nc1c([N+](=O)[O-])c(=O)oc2ccccc12)c1ccccc1 (centres undefined)	MsrA inhibitor 25 | MsrA inh confirm 21
O=c1oc2ccccc2cc1-c1ccc(O)cc1O	none
CC(=O)Nc1ccc(/C=C/C(=O)c2ccc3c(c2)OCCO3)cc1	none
Cn1cc(S(=O)(=O)N2CCOCC2)cc1C(=O)NCc1ccccc1Cl	none
Cc1cc2n(c(=O)c1C#N)CCCN2c1ccccc1	MsrA inhibitor 6.1 | MsrA inh confirm 4.5
O=C1NC(=O)/C(=C/c2ccc(O)cc2)S1	MsrA inhibitor 4.9 | MsrA inh confirm 4.6
CC(=O)NS(=O)(=O)c1ccc(NC(=O)/C=C/c2ccco2)cc1	MsrA inhibitor 6.0 | MsrA inh confirm 7.2
CN(C)CCCNC(=O)c1ccccn1	none
CCN1C(=O)N[C@H]2C[C@H](C(=O)N3CCCC3)[C@H](C)[C@H](c3ccccc3)C[C@H]21	none (no result: PKA-R2B activ, PKA-R1A act, MsrA act)
Cc1cc(/C=C(\C#N)C(=O)Nc2ccccc2F)c(C)[nH]1	MsrA inhibitor 4.7 | MsrA inh confirm inactive
